An excerpt weighted towards active compounds, which were near 1.1% of everything screened.
HTR5A inv ctr: counter-screen for OPRM1-OPRD1 inverse agonists: human HTR5A inverse agonism. P47898. inhibition, % at 9.3 µM. HTR5A cell line, luminescence. hit rate 0.083% among 340,000; in the data active = inhibition mostly above about 23%, no sharp cut-off; inactive = mostly below about 18%;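 also: 0% = cells with DMSO and 100% = no-cell wells with DMSO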
Target sequence (P47898 whole entry, looked up): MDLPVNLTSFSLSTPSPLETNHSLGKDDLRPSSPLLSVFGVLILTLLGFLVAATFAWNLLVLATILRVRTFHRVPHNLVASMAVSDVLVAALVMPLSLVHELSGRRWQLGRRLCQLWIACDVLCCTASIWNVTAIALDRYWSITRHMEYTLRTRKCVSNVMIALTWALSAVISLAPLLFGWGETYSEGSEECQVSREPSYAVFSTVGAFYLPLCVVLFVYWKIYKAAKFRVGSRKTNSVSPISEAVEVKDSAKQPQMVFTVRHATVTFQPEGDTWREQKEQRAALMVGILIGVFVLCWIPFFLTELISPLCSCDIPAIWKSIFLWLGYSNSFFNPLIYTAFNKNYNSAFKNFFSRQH
MOR-DOR ag: OPRM1-OPRD1 heterodimerization agonism | hit rate 0.3% among 340,000 | cells, luminescence | P35372+P41143 | activation, % at 9.3 µM; in the data active = activation above about 18%;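 also: 0% = vehicle-treated cells and 100% = reference agonist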
OPRM1-OPRD1 inv: inverse agonist of human OPRM1-OPRD1 heterodimerization; hit rate 0.21% among 340,000; cell-based MOR-DOR heterodimer luminescence, inverse agonism; AID 504357; inhibition, % at 9.3 µM; in the data active = inhibition above about 22%, passing the limit was not always enough;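 also: 0% = cells with DMSO and 100% = wells without cells with DMSO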
HTR5A ag: counter-screen for OPRM1-OPRD1 agonists: human HTR5A agonism. P47898. HTR5A agonist assay, luminescence, cell-based. activation, % at 9.3 µM. hit rate 0.61% among 340,000. AID 504692; in the data active = activation mostly above about 9.5%, no sharp cut-off; inactive = mostly below about 7.6%;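 also: 0% = cells with vehicle only and 100% = reference agonist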
Numbers without * were called inactive.

SMILES	HTR5A inv ctr	MOR-DOR ag	OPRM1-OPRD1 inv	HTR5A ag
O=C1c2ccccc2C(=O)N1Nc1ccc([N+](=O)[O-])cc1[N+](=O)[O-]	35.3*	-2.5	12.2	-9.5
O=C(Nc1c(C(=O)O)[nH]c2ccc(F)cc12)c1cccc(C(F)(F)F)c1	-37.4	-0.6	3.3	11.9*
O=C(NCc1ccc(F)cc1)C1CCC(CNS(=O)(=O)c2cccs2)CC1 (stereo unspecified)	-23.4	4.2	-26.3	14.2*
Cc1ccc(S(=O)(=O)Nc2cccc(C(=O)N3CCN(c4ccccc4O)CC3)c2)cc1F	6.2	-2.4	12.2	-2.3
Cc1nc(=O)c(-c2ccccc2)c(C)n1-c1ccccc1	0.3	-0.7	3.4	-0.1
O=C(CCNC(=O)c1ccco1)Nc1ccc(Cl)cc1	-0.4	-0.2	1.3	0.1
O=C1CCC[C@@H]2C[C@@]3(C[C@@H]4CCN1[C@H]24)Nc1cc(Cl)ccc1NC3=NC1CCCCC1	-17.1	0.5	-2.5	3.5
Cc1cc(S(=O)(=O)NCc2ccc3c(c2)OCO3)ccc1F	-25.6	-1.4	7.2	-4.3
CNC(=S)N1CCn2cccc2C1c1ccc(F)cc1 (stereo unspecified)	-19.8	0.3	-1.4	8.0*
COc1ccc(-c2cc(-c3c(O)c(OC)c4occc4c3OC)[nH]n2)cc1OC	-0.6	1.9	-8.5	5.5
Cc1nc(NC(=O)/C=C/c2ccccc2)sc1C(=O)Nc1ccccc1Cl	18.9	-0.7	3.7	-1.9
CC(C)Cn1c(=O)c(C(=O)Nc2ccccc2S(N)(=O)=O)c(O)c2ccccc21	-4.2	2.3	-11.9	9.1
Oc1ccccc1C=NN=C1c2ccccc2-c2ccccc21	15.2	-5.3	23.2	-4.0
CCS(=O)(=O)N1Cc2ccccc2CC1C(=O)N(C)CC(=O)Nc1cccc(F)c1 (stereo unspecified)	12.3	-0.9	5.8	9.9*
O=C(NNC(=O)C1CCN(S(=O)(=O)c2ccc(Cl)cc2)CC1)c1ccccc1O	6.9	-2.2	12.1	-2.8
O=C(Nc1nnc(Cc2c[nH]c3ccccc23)s1)c1ccc(Cl)cc1Cl	7.9	3.9	-20.1	7.3
O=C(CN1CC(c2ccccc2)CC1=O)Nc1ccc2c(c1)OCO2 (stereo unspecified)	-35.8	0.0	0.2	13.6*
CCC1CCCCN1C(=O)COc1ccc2c3c(c(=O)oc2c1)CCC3 (stereo unspecified)	2.1	-0.3	1.8	-0.6
O=C(CSc1nncn1-c1ccccc1)Nc1ccc(F)cc1F	21.2	-3.1	19.1	-3.7
Cc1nc2sc(C(c3ccc(Cl)cc3)N3CC(C)OC(C)C3)c(O)n2n1 (stereo unspecified)	-25.3	1.3	-7.9	11.3*
COc1cccc(CNC(=O)CCS(=O)(=O)c2cccc3nsnc23)c1	17.3	-1.2	7.2	-6.6
COc1cc(C2CC(c3cccs3)=NN2C(=O)CCl)ccc1OC(F)F (stereo unspecified)	-143.9	74.3*	-414.4	59.3*
CC(=O)C1=C(O)C(=O)N(CCc2ccccc2)C1c1ccccc1[N+](=O)[O-] (stereo unspecified)	-5.8	-0.3	1.6	2.2
Clc1ccccc1/C=N/NC1=Nc2cccc3cccc1c23	-14.7	11.3	-76.6	11.9*
CCOC(=O)c1csc(N)c1-c1ccc([N+](=O)[O-])cc1	-13.7	0.5	-2.6	0.4
SMILES	HTR5A inv ctr	MOR-DOR ag	OPRM1-OPRD1 inv	HTR5A ag
Cc1nc2sc(C(=O)OC(C)C)c(N)c2c(C)c1C	-24.9	0.1	-0.6	8.8*
CCN(C(=O)CSc1ncccc1C(=O)OC(C)C)c1cccc(C)c1	-13.4	-0.9	4.5	11.3*
CCn1c(=O)cc(SCC(=O)N2CCN(c3ccccc3F)CC2)c2ccccc21	-9.3	-1.0	5.8	12.6*
C=CCC1(Cl)C(=O)C(Cl)=C(N2CCOCC2)C1(OC)OC (stereo unspecified)	18.2	-3.6	19.4	2.5
CC1CC(C)CN(C(=O)CSc2nc(Cc3cccs3)nc3ccccc23)C1 (stereo unspecified)	-12.3	-0.2	1.0	12.0*
COc1cc(OC)cc(C(=O)NNC(=O)CN2C(=O)NC(C)(c3ccc(C)cc3)C2=O)c1 (stereo unspecified)	-2.7	-1.4	9.0	1.0
Cc1nc(-c2ccc(C(=O)Nc3ccc(F)cc3)cc2)cs1	-36.8	8.8	-63.6	13.0*
O=C(/C=C/c1ccc(Cl)cc1)NCc1cccs1	-48.5	1.3	-5.7	13.1*
CC(C)(C)c1ccc(/C=C/C(=O)Nc2ccncc2)cc1	-24.8	9.5	-49.0	13.2*
COc1cc(-c2nc3cnccn3c2Nc2ccc3c(c2)OCCO3)ccc1O	-26.2	-0.8	4.7	9.8
O=C(NC1CCCC(C(F)(F)F)C1)c1ccc([N+](=O)[O-])o1 (stereo unspecified)	-18.7	4.7	-17.7	14.3*
COc1ccc(S(=O)(=O)N2CCCCC2)cc1NC(=O)CSc1ncccn1	-28.6	-4.9	18.3	5.1
O=C(CN1CCN(CCC(=O)Nc2ccccc2F)CC1)Nc1ccc(Cl)cc1	-28.8	-1.9	9.6	13.1*
COC(=O)c1cccc(NC(=O)CCNC(=O)c2ccco2)c1	-28.6	2.6	-16.2	13.2*
CC(=O)N(/N=C1/C(=O)Nc2ccccc21)c1ccccc1	-0.6	2.2	-12.2	0.1
O=C1C=CC(=O)c2c(O)c(N3CCN(CCO)CC3)c(Cl)c(O)c21	11.3	21.2*	-109.1	-2.9
O=C(NNS(=O)(=O)c1ccc(F)cc1)c1ccccc1F	-45.2	-2.9	14.4	12.0*
Cc1ccc(Nc2c(-c3ccccn3)nc3cccc(C)n23)cc1	-3.1	-6.7	34.1*	-4.5
CC(C)[C@H](NC(=O)OCc1ccccc1)C(=O)NCc1ccccc1	-32.1	-1.0	6.9	12.0*
CCOc1ccc(NS(=O)(=O)c2cc3c4c(c2)C(C)C(=O)N4CCC3)cc1 (stereo unspecified)	-7.0	-0.9	4.8	1.9
CC1CN(c2ncnc3c2c(-c2ccccc2)cn3-c2ccc(F)cc2)CC(C)O1 (stereo unspecified)	77.0*	-12.8	61.9*	-20.8
CCOC(=O)C(Cc1ccccc1)NC(C)=O (stereo unspecified)	-23.9	-1.8	9.8	12.2*
Cc1nnc(-c2ccccc2)nc1N(C)C	10.4	-1.6	8.3	10.9*
COc1ccc(CCNC(=O)CSc2nc3sc(C(=O)O)c(C)c3c(=O)[nH]2)cc1OC	-15.7	-2.4	12.8	1.1
O=C(NC(C(=O)c1ccccc1)N1CCOCC1)c1cccs1 (stereo unspecified)	-26.1	1.1	-6.6	12.5*
CCn1c(C)nc2cc(C(=O)N/N=C(\C)c3ccccc3O)ccc21	-25.9	-1.8	8.5	10.4*
CCN(CC)c1ccc(CN(C(=O)c2cccs2)C2CCS(=O)(=O)C2)cc1 (stereo unspecified)	-7.3	-3.7	18.6	-3.0
NCCc1c(-c2ccccc2)n(-c2ccccc2)c2ccccc12	-10.3	8.1	-41.6	14.3*
